Results taken from article PMC7862700, “An all-to-all approach to the identification of sequence-specific readers for epigenetic DNA modifications on cytosine”.

Tests used:
Assay in all cases: DAPPL (digital affinity profiling via proximity ligation, sequencing); 10 mM Tris-HCl pH 7.5, 50 mM NaCl, 1 mM DTT, 4% glycerol, room temperature, 30 min; GST-TFs on glutathione beads, 16-mer random dsDNA library, 0.1% formaldehyde crosslink after washing; high values mean tight binding
Conditions in all cases: protein: recombinant; tags: N-terminal GST; dsDNA, one strand shown
[1] = target: T1, ERF (Homo sapiens, UniProt P50548 1-548)
T1 sequence: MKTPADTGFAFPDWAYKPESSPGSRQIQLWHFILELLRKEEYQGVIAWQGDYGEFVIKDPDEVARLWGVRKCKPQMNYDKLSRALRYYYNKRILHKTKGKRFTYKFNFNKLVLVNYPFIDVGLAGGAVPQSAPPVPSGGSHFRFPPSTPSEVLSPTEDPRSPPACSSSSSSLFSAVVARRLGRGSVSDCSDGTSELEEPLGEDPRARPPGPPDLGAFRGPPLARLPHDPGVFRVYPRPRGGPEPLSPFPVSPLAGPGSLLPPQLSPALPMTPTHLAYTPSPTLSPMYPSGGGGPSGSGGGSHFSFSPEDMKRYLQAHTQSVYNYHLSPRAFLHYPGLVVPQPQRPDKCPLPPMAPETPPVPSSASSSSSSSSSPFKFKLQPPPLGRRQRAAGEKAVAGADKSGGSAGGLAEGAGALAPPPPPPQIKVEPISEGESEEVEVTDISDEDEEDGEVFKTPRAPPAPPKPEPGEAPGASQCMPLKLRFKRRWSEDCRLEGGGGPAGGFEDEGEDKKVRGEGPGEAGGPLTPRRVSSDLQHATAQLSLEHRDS
In short: (§1)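 Pools of DNA-barcoded human transcription factors, expressed in yeast as GST fusions on glutathione beads and combined with a tag-only sample, were incubated with 200 nmole of a 16-mer random double-stranded DNA library. Incubation took 30 min at room temperature in Tris/NaCl/DTT/glycerol buffer and was followed by washing, 0.1% formaldehyde crosslinking, proximity ligation (BsaI/T4 ligase, 1 h, 37 °C), PCR amplification and sequencing on an Illumina NextSeq500. Binding signal is the ratio of a hexamer's read frequency for a factor to its frequency for the tag-only sample.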

[2] = target: T2, ETV3L (Homo sapiens, UniProt Q6ZN32 1-361)
T2 sequence: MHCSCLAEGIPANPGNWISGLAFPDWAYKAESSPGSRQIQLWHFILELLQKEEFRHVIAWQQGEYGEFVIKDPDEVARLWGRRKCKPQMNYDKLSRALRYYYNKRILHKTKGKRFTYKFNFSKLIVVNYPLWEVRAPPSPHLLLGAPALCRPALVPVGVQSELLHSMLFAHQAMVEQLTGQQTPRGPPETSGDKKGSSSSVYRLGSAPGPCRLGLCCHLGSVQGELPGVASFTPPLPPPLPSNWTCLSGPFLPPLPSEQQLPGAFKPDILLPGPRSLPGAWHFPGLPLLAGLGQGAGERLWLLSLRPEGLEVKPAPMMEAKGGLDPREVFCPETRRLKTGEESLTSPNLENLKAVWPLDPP
In short: as §1

[3] = target: T3, ETS2 (Homo sapiens, UniProt P15036 1-469)
T3 sequence: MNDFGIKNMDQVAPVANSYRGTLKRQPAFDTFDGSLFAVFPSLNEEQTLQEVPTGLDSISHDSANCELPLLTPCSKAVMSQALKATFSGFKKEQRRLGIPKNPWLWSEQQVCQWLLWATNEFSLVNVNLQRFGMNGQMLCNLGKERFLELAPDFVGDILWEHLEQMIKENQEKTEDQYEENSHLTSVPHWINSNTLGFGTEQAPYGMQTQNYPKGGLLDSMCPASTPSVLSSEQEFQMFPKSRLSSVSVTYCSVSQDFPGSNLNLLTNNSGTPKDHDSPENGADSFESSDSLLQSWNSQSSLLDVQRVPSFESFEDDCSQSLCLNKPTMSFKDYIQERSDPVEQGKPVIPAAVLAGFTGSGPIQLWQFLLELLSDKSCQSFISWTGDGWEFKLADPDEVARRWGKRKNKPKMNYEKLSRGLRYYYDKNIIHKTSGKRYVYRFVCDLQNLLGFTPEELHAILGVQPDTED
In short: as §1

[4] = target: T4, SPDEF (Homo sapiens, UniProt O95238 1-335)
T4 sequence: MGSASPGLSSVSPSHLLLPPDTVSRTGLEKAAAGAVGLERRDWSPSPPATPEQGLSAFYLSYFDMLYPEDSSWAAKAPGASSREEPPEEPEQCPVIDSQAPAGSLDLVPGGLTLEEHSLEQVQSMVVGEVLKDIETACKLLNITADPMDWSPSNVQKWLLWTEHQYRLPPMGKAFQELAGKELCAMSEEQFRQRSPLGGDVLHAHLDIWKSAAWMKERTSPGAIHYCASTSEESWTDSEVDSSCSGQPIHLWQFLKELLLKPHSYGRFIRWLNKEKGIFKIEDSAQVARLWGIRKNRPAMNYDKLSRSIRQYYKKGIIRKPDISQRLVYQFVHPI
In short: as §1

[5] = target: T5, ETV7 (Homo sapiens, UniProt Q9Y603 1-341)
T5 sequence: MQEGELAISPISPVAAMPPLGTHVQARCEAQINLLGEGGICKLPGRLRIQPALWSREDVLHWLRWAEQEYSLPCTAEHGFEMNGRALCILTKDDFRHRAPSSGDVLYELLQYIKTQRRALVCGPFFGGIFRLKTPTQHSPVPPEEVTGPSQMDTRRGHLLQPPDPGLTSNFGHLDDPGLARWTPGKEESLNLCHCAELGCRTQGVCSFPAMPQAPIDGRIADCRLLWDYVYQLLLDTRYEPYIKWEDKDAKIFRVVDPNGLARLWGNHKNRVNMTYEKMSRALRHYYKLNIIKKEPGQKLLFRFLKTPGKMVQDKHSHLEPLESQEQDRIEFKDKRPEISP
In short: as §1

[6] = target: T6, ELF5 (Homo sapiens, UniProt Q9UKW6-2 1-255)
T6 sequence: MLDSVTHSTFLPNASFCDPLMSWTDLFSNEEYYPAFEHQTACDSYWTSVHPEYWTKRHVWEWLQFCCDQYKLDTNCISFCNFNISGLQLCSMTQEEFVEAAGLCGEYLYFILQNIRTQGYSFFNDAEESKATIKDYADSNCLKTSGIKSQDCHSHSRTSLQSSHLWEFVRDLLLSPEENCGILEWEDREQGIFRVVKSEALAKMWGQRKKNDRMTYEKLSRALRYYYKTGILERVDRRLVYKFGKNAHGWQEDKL
In short: as §1

[7] = target: T7, ETV3 (Homo sapiens, UniProt P41162-2 1-143)
T7 sequence: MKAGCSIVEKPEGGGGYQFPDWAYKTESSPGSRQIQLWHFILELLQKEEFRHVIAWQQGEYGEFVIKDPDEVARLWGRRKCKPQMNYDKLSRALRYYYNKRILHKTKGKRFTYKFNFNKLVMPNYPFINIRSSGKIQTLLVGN
In short: as §1

[8] = target: ETV6 (Homo sapiens, UniProt P41212 1-452)
In short: as §1

ETV6, sequence (P41212 whole entry): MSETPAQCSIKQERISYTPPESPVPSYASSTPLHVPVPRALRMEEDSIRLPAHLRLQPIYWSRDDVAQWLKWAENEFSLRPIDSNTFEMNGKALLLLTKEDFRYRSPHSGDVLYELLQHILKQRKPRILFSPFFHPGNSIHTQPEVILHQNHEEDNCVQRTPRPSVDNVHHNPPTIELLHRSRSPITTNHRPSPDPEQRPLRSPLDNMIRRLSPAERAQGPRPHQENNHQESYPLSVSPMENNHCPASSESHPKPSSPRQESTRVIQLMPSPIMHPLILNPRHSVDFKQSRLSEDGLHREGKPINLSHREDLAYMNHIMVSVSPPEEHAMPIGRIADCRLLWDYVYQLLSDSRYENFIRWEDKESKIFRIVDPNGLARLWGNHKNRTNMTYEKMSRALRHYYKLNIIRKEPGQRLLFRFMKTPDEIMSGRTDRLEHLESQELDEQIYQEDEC

CTAGTT
binding signal [1]: 1.34 fold enrichment (6-mer frequency, TF over GST control)
binding signal [2]: 1.23 fold enrichment (6-mer frequency, TF over GST control)
binding signal [3]: 1.38 fold enrichment (6-mer frequency, TF over GST control)
binding signal [4]: 1.29 fold enrichment (6-mer frequency, TF over GST control)
binding signal [5]: 1.28 fold enrichment (6-mer frequency, TF over GST control)
binding signal [6]: 1.22 fold enrichment (6-mer frequency, TF over GST control)
binding signal [7]: 1.19 fold enrichment (6-mer frequency, TF over GST control)
binding signal [8]: 1.3 fold enrichment (6-mer frequency, TF over GST control)

CCCGAT
binding signal [1]: 1.22 fold enrichment (6-mer frequency, TF over GST control)
binding signal [2]: 1.14 fold enrichment (6-mer frequency, TF over GST control)
binding signal [3]: 1.23 fold enrichment (6-mer frequency, TF over GST control)
binding signal [4]: 1.11 fold enrichment (6-mer frequency, TF over GST control)
binding signal [5]: 1.24 fold enrichment (6-mer frequency, TF over GST control)
binding signal [6]: 1.24 fold enrichment (6-mer frequency, TF over GST control)
binding signal [7]: 1.21 fold enrichment (6-mer frequency, TF over GST control)
binding signal [8]: 1.06 fold enrichment (6-mer frequency, TF over GST control)

CTTAAT
binding signal [1]: 1.27 fold enrichment (6-mer frequency, TF over GST control)
binding signal [2]: 1.4 fold enrichment (6-mer frequency, TF over GST control)
binding signal [3]: 1.37 fold enrichment (6-mer frequency, TF over GST control)
binding signal [4]: 1.25 fold enrichment (6-mer frequency, TF over GST control)
binding signal [5]: 1.33 fold enrichment (6-mer frequency, TF over GST control)
binding signal [6]: 1.25 fold enrichment (6-mer frequency, TF over GST control)
binding signal [7]: 1.27 fold enrichment (6-mer frequency, TF over GST control)
binding signal [8]: 1.25 fold enrichment (6-mer frequency, TF over GST control)

TCCGAA
binding signal [1]: 1.36 fold enrichment (6-mer frequency, TF over GST control)
binding signal [2]: 1.32 fold enrichment (6-mer frequency, TF over GST control)
binding signal [3]: 1.23 fold enrichment (6-mer frequency, TF over GST control)
binding signal [4]: 1.29 fold enrichment (6-mer frequency, TF over GST control)
binding signal [5]: 1.25 fold enrichment (6-mer frequency, TF over GST control)
binding signal [6]: 1.25 fold enrichment (6-mer frequency, TF over GST control)
binding signal [7]: 1.15 fold enrichment (6-mer frequency, TF over GST control)
binding signal [8]: 1.37 fold enrichment (6-mer frequency, TF over GST control)

CCACTA
binding signal [1]: 1.11 fold enrichment (6-mer frequency, TF over GST control)
binding signal [2]: 1.13 fold enrichment (6-mer frequency, TF over GST control)
binding signal [3]: 1.14 fold enrichment (6-mer frequency, TF over GST control)
binding signal [4]: 1.09 fold enrichment (6-mer frequency, TF over GST control)
binding signal [5]: 1.04 fold enrichment (6-mer frequency, TF over GST control)
binding signal [6]: 1.06 fold enrichment (6-mer frequency, TF over GST control)
binding signal [7]: 1.03 fold enrichment (6-mer frequency, TF over GST control)
binding signal [8]: 1.07 fold enrichment (6-mer frequency, TF over GST control)

TTTCCC
binding signal [1]: 1.57 fold enrichment (6-mer frequency, TF over GST control)
binding signal [2]: 1.7 fold enrichment (6-mer frequency, TF over GST control)
binding signal [3]: 1.71 fold enrichment (6-mer frequency, TF over GST control)
binding signal [4]: 1.45 fold enrichment (6-mer frequency, TF over GST control)
binding signal [5]: 1.65 fold enrichment (6-mer frequency, TF over GST control)
binding signal [6]: 2.51 fold enrichment (6-mer frequency, TF over GST control)
binding signal [7]: 1.75 fold enrichment (6-mer frequency, TF over GST control)
binding signal [8]: 1.97 fold enrichment (6-mer frequency, TF over GST control)

TCCCCT
binding signal [1]: 1.69 fold enrichment (6-mer frequency, TF over GST control)
binding signal [2]: 1.64 fold enrichment (6-mer frequency, TF over GST control)
binding signal [3]: 1.69 fold enrichment (6-mer frequency, TF over GST control)
binding signal [4]: 1.54 fold enrichment (6-mer frequency, TF over GST control)
binding signal [5]: 1.58 fold enrichment (6-mer frequency, TF over GST control)
binding signal [6]: 1.76 fold enrichment (6-mer frequency, TF over GST control)
binding signal [7]: 1.54 fold enrichment (6-mer frequency, TF over GST control)
binding signal [8]: 1.65 fold enrichment (6-mer frequency, TF over GST control)

CCTTTT
binding signal [1]: 1.65 fold enrichment (6-mer frequency, TF over GST control)
binding signal [2]: 1.69 fold enrichment (6-mer frequency, TF over GST control)
binding signal [3]: 1.46 fold enrichment (6-mer frequency, TF over GST control)
binding signal [4]: 1.55 fold enrichment (6-mer frequency, TF over GST control)
binding signal [5]: 1.53 fold enrichment (6-mer frequency, TF over GST control)
binding signal [6]: 1.61 fold enrichment (6-mer frequency, TF over GST control)
binding signal [7]: 1.55 fold enrichment (6-mer frequency, TF over GST control)
binding signal [8]: 1.67 fold enrichment (6-mer frequency, TF over GST control)

CGCCCT
binding signal [1]: 1.37 fold enrichment (6-mer frequency, TF over GST control)
binding signal [2]: 1.34 fold enrichment (6-mer frequency, TF over GST control)
binding signal [3]: 1.38 fold enrichment (6-mer frequency, TF over GST control)
binding signal [4]: 1.31 fold enrichment (6-mer frequency, TF over GST control)
binding signal [5]: 1.51 fold enrichment (6-mer frequency, TF over GST control)
binding signal [6]: 1.22 fold enrichment (6-mer frequency, TF over GST control)
binding signal [7]: 1.34 fold enrichment (6-mer frequency, TF over GST control)
binding signal [8]: 1.31 fold enrichment (6-mer frequency, TF over GST control)
